Assay [1] can be described thus: inhibitors of TNFa-induced NFkB p65 translocation, primary screen, imaging, HUVEC, MLSMR starter and 10KST1 sets (AID 438;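 active = inhibition above 20% together with a positive visual image hit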;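 also: compound added about 3h40 before a 20 min TNFalpha stimulation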;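 as to inhibition: signal is the nuclear over cytoplasmic p65 intensity ratio per well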). The following applies: HUVEC TNFa-induced p65 nuclear translocation; cell count: measured here: nuclei count (cytotoxicity indicator), at 2.08 µM; inhibition: at 2 µM, stronger effect = higher value, 0% TNFa-plus-vehicle, 100% no-TNFa wells.
Assay [2] can be described thus: reduction of polyQ htt aggregates in cells – imaging, exon1htt(103Q)mCFP cells, high-content imaging, primary screen (AID 483).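 Also: compound exposure lasted 3 days before fixation.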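 As to nuclei count: percent of the per-plate median nuclei count of sample wells.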 To be noted: exon1htt(103Q)mCFP cell line, aggregate imaging, at 2 µM; inhibition of aggregation: stronger effect = higher value; nuclei count: measured here: cell count, toxicity.
Assay [3] can be described thus: endothelial E-selectin expression blockers – imaging, HUVEC, immunofluorescence, MLSMR starter and 10KST1 sets, primary screen (AID 487;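 active = visually confirmed hit in the image check and inhibition above 20%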;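 as to inhibition: signal is fraction of cell area covered by stained E-selectin grains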;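 as to nuclei count: 100% = median nuclei count of all wells on the same plate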). The following applies: HUVEC TNFalpha-induced E-selectin immunofluorescence imaging, at 2 µM; inhibition: stronger effect = higher value; nuclei count: measured here: cell number, toxicity.
Assay [4] has as its target Voltage-gated potassium channel subunit beta-2 (Rattus norvegicus) (UniProt P62483). Description: inhibitors of rat Kvbeta2 reductase activity – biochemical, NADPH fluorescence, primary screen (AID 622;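 active = fluorescence slope higher than the sample average by over 3 SD, cut at about -0.22 in these data, passing the limit was not always enough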;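 also: slope of raw intensity against log time taken from 70 to 1610 s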). The following applies: recombinant KvBeta, 4-cyanobenzaldehyde reduction, at 10 µM, stronger effect = higher value.
For assay [5] the target is unchanged. Briefly: enhancers of rat Kvbeta2 NADPH turnover – biochemical, NADPH fluorescence, primary screen (AID 623;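 active = NADPH fluorescence slope more negative than the mean of all samples by about 3 SD, 99.7% confidence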;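 also: fluorescence intensity change per second fitted from 20 to 320 s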). To be noted: Recombinant KvBeta, NADPH fluorescence decrease slope, 10 min; at 10 µM; stronger effect = lower value.
The target in assay [6] is Alpha-2C adrenergic receptor (Homo sapiens) (UniProt P18825). Description: compounds altering alpha2C-coupled GIRK flux – cell-based, HEK293 alpha2C/GIRK1/2, thallium flux, primary screen (AID 624;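 active = fluorescence slope after compound addition differing from the mean of all screened samples at 99.7% confidence, in either direction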;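 also: slope of fluorescence ratio to pre-addition baseline per second over 15 to 24 s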). The following applies: thallium flux BTC fluorescence, at 10 µM, actives lie on both sides.
Assay [7] in a line: blockers of RIG-like receptor reporter activation – cell-based, Sendai virus stimulus, luciferase, 10K MLSCN set, TLR/RLR signaling modifier project, primary screen (AID 602276;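 active = inhibition at or above 50% at 10 µM; inactive = inhibition below 50%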;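 also: firefly luciferase from ISG56 promoter only with Renilla not read in this screen; 0% = Sendai virus plus DMSO and 100% = medium plus DMSO without virus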). The following applies: HEK293 RL24 IRF3 luciferase reporter, at 10 µM, stronger effect = higher value. Background: Reporter assays use an easily measured gene product as a stand-in for the process of interest.
A short description of assay [8]: TLR3 IRF3 reporter activation blockers – cell-based, poly I:C stimulus, luciferase, 10K MLSCN set, primary screen (AID 602277;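 active = inhibition of the reporter signal at or above 50%; inactive = inhibition below 50%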). To be noted: HEK293-TLR3 RL24 IRF3 luciferase reporter, at 10 µM, stronger effect = higher value.

Calls of active or inactive are those of the source.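 The calls were made as follows, unless noted: active = visual image review flags a hit and inhibition of aggregation exceeds 20%; inconclusive = visual hit but inhibition at or below 20%; inactive = no hit on visual image review.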

Chain of Alpha-2C adrenergic receptor (Homo sapiens) (P18825 whole entry, looked up): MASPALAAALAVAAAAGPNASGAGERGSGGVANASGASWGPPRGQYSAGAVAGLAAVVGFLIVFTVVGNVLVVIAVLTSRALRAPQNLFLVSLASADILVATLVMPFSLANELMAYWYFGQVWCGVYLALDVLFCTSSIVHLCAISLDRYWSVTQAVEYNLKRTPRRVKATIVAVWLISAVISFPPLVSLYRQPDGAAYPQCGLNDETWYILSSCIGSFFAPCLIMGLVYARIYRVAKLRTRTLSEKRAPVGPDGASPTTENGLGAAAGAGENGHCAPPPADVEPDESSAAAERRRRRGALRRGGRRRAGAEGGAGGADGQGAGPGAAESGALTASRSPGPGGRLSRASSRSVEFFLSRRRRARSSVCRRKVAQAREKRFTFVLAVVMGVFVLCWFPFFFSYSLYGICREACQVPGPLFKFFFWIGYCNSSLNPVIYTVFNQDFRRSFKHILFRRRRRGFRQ
Chain of Voltage-gated potassium channel subunit beta-2 (Rattus norvegicus) (P62483 whole entry, looked up): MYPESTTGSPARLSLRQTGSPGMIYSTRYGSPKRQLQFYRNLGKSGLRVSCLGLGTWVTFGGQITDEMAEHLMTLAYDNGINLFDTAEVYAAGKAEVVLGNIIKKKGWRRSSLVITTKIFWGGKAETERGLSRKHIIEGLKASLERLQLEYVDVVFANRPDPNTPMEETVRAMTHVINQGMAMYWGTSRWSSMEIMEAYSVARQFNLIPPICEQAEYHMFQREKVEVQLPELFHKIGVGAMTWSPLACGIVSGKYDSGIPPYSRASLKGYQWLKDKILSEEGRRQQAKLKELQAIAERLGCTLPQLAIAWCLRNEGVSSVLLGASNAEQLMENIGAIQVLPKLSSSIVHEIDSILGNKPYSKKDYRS

Turning to `CN(CC(=O)NCCC1=CCCCC1)S(=O)(=O)c1ccc2c(c1)CCC(=O)N2`, the cell count in assay [1] was 603. Further, the inhibition (commonly the relative decrease from the control value, in per cent) in assay [1] was 16.1% (inactive); in assay [3] it was -110% (inactive); in assay [7], -4.9% (inactive); in assay [8], 16.8% (inactive). The inhibition of aggregation in assay [2] is 19% (inactive). The nuclei count in assay [2] worked out at 111%; in assay [3], 141%. For the same compound, the fluorescence slope in assay [4] is -0.505 (inactive). For the same compound, in assay [5], the NADPH fluorescence slope is 1.1e-05 (inactive). Moreover, in assay [6], the slope was 0.00584 (inactive).

As to `Cc1cc(OCC(=O)N2CCCC2)cc(C)c1Cl`, the cell count in assay [1] is 633. Further, the inhibition is 6.6% (inactive) in assay [1], -128% (inactive) in assay [3], 4.42% (inactive) in assay [7] and -0.933% (inactive) in assay [8]. In addition, the inhibition of aggregation in assay [2] was 3.4% (inactive). For the same compound, the results for the nuclei count in assay [2] and in assay [3] were 95% and 99.5%, respectively. Also, in assay [4], the fluorescence slope is -0.601 (inactive). Also, in assay [5], the NADPH fluorescence slope is -7.6e-05 (inactive). In addition, the slope in assay [6] is 0.00573 (inactive).

`Cc1[nH]nc2c1C1(C(=O)N(Cc3ccc(Cl)cc3)c3ccccc31)C(C#N)=C(N)O2` (centres undefined): the cell count in assay [1] worked out at 358. The inhibition was 1.4% (inactive) in assay [1], -24.6% (inactive) in assay [3], 12.5% (inactive) in assay [7] and 0.315% (inactive) in assay [8]. Moreover, in assay [2], the inhibition of aggregation was -1.1% (inactive). Also, the nuclei count in assay [2] was determined as 101%; in assay [3], 114%. Further, the fluorescence slope in assay [4] is -0.338 (inactive). In assay [5], the NADPH fluorescence slope is -3.4e-05 (inactive). Moreover, the slope in assay [6] was 0.00523 (inactive).

For `Cc1ccccc1Cn1nc(C)c(NC(=O)c2noc3c2CCc2ccccc2-3)c1C`, the cell count in assay [1] was 720. The inhibition in assay [1] is 2.9% (inactive); in assay [3], -88.7% (inactive); in assay [7] it was 8.23% (inactive); in assay [8], 0.0552% (inactive). Besides, in assay [2], the inhibition of aggregation was 4.7% (inactive). Moreover, the nuclei count in assay [2] was determined as 78.3%; in assay [3] it was 108%. Besides, in assay [4], the fluorescence slope is -0.588 (inactive). Moreover, in assay [5], the NADPH fluorescence slope was 4e-06 (inactive). Moreover, the slope in assay [6] was 0.00754 (inactive).

As to `CC(C)CCN1CC(C(=O)NCc2ccccc2)CC1=O` (centres undefined), the cell count in assay [1] worked out at 538. In addition, the inhibition in assay [1] was 2.2% (inactive); in assay [3], -57.7% (inactive); in assay [7], 30.7% (inactive); in assay [8], 14.3% (inactive). Besides, the inhibition of aggregation in assay [2] was 2.7% (inactive). Besides, the nuclei count in assay [2] was found to be 121%; in assay [3] it was 108%. Also, in assay [4], the fluorescence slope was -0.288 (inactive). Besides, in assay [5], the NADPH fluorescence slope is -1.6e-05 (inactive). For the same compound, the slope in assay [6] is 0.00611 (inactive).

Take `CCOc1ccc(NC(=O)c2ccccc2O)cc1`: the cell count in assay [1] amounted to 558. In addition, the inhibition in assay [1] is -1.7% (inactive); in assay [3], -114% (inactive); in assay [7], -59.1% (inactive); in assay [8], -110% (inactive). In addition, the inhibition of aggregation in assay [2] was 9.7% (inactive). The nuclei count was 71.8% in assay [2] and 96.2% in assay [3]. For the same compound, in assay [4], the fluorescence slope is -0.622 (inactive). Also, the NADPH fluorescence slope in assay [5] was -2e-05 (inactive). For the same compound, in assay [6], the slope was 0.00439 (inactive).

On to `NC(=O)CN1C(=O)C(O)(CC(=O)c2ccccc2O)c2ccccc21` (centres undefined), for which, in assay [1], the cell count turned out to be 641. The inhibition is -0.3% (inactive) in assay [1], -65.3% (inactive) in assay [3], 12.7% (inactive) in assay [7] and 38.5% (inactive) in assay [8]. In addition, in assay [2], the inhibition of aggregation is -4.7% (inactive). Besides, the nuclei count in assay [2] stood at 122%; in assay [3], 133%. Moreover, the fluorescence slope in assay [4] was -0.395 (inactive). The NADPH fluorescence slope in assay [5] is -4.6e-05 (inactive). For the same compound, the slope in assay [6] was 0.00547 (inactive).

As for `CC(C)c1nnc(NC(=O)CCC(=O)NCc2ccc3c(c2)OCO3)s1`, in assay [1], the cell count amounted to 571. In addition, the inhibition in assay [1] is 11.2% (inactive); in assay [3], 21.4% (inactive); in assay [7], 14.1% (inactive); in assay [8] it was 13.8% (inactive). In addition, the inhibition of aggregation in assay [2] is -5.1% (inactive). Also, the nuclei count worked out at 95.8% in assay [2] and 97.3% in assay [3]. Moreover, the fluorescence slope in assay [4] was -0.404 (inactive). The NADPH fluorescence slope in assay [5] was -4.6e-05 (inactive). The slope in assay [6] was 0.00581 (inactive).

As for `CCN(C(=O)c1cc(Cl)ccc1OC)c1ccccc1`, in assay [1], the cell count stood at 354. Moreover, the inhibition in assay [1] was 5.3% (inactive); in assay [3], -7.9% (inactive); in assay [7], 14.3% (inactive); in assay [8], 48.8% (inactive). The inhibition of aggregation in assay [2] is -20.6% (inactive). Further, the nuclei count in assay [2] worked out at 100%; in assay [3], 118%. Moreover, the fluorescence slope in assay [4] is -0.447 (inactive). The NADPH fluorescence slope in assay [5] was -4.1e-05 (inactive). Also, the slope in assay [6] is 0.00295 (inactive).

Regarding `Cc1ccc(Cn2c(=N)c(C(=O)NCc3ccco3)cc3c(=O)n4ccccc4nc32)cc1`, in assay [1], the cell count is 491. The inhibition in assay [1] was 1.5% (inactive); in assay [3], -83% (inactive); in assay [7], -2.87% (inactive); in assay [8], 10.3% (inactive). In addition, the inhibition of aggregation in assay [2] was -19.4% (inactive). The nuclei count is 95.7% in assay [2] and 106% in assay [3]. Also, in assay [4], the fluorescence slope is -0.279 (inactive). The NADPH fluorescence slope in assay [5] was -5.9e-05 (inactive). In assay [6], the slope was 0.00216 (inactive).

In the case of `CCOC(=O)Cc1nnc(NC(=O)c2ccccc2OCC)s1`, the cell count in assay [1] was found to be 583. Besides, the inhibition in assay [1] is 12.6% (inactive); in assay [3], -43.9% (inactive); in assay [7], 4.48% (inactive); in assay [8], 4.72% (inactive). The inhibition of aggregation in assay [2] was 5.3% (inactive). Moreover, the nuclei count was 102% in assay [2] and 123% in assay [3]. The fluorescence slope in assay [4] was -0.448 (inactive). Besides, the NADPH fluorescence slope in assay [5] was -0.000111 (inactive). The slope in assay [6] was 0.005 (inactive).

Turning to `COC(=O)C1=C(C)NC(C)=C(C(=O)OC)C1C1CC=CCC1` (centres undefined), the cell count in assay [1] is 377. In addition, the inhibition in assay [1] was 1.7% (inactive); in assay [3], 32.4% (inactive); in assay [7], 8.91% (inactive); in assay [8], 22.8% (inactive). Moreover, in assay [2], the inhibition of aggregation is 24.3% (inactive). Further, the nuclei count was 91.2% in assay [2] and 93.7% in assay [3]. Besides, in assay [4], the fluorescence slope is -0.456 (inactive). Also, the NADPH fluorescence slope in assay [5] was 8.7e-05 (inactive). Also, the slope in assay [6] was 0.00547 (inactive).

`Cc1ccc2c(CNCc3ccco3)cc(=O)oc2c1`: in assay [1], the cell count was 712. The inhibition in assay [1] is 7.3% (inactive); in assay [3], -10.2% (inactive); in assay [7], -18.6% (inactive); in assay [8] it was -70.4% (inactive). Further, the inhibition of aggregation in assay [2] was 21.5% (inactive). The nuclei count in assay [2] is 87.6%; in assay [3] it was 96.6%. For the same compound, the fluorescence slope in assay [4] is -0.519 (inactive). Moreover, in assay [5], the NADPH fluorescence slope is -1.9e-05 (inactive). For the same compound, the slope in assay [6] was 0.00495 (inactive).

As to `Cc1ccc(C(=O)N2CCN(C(=O)c3ccc(C)c(C)c3)C(C)C2)cc1C` (centres undefined), the cell count in assay [1] was found to be 409. Moreover, the inhibition in assay [1] is -0.7% (inactive); in assay [3], -179% (inactive); in assay [7] it was 4.92% (inactive); in assay [8], 22.7% (inactive). Further, the inhibition of aggregation in assay [2] is -2.3% (inactive). Besides, the nuclei count in assay [2] is 94.3%; in assay [3] it was 200%. Further, the fluorescence slope in assay [4] was -0.264 (inactive). Besides, the NADPH fluorescence slope in assay [5] is -5.3e-05 (inactive). In addition, the slope in assay [6] was 0.00164 (inactive).

(Values after PubChem BioAssay.)
